Source: publication PMC5540273 (PLoS ONE, 2017)

Tests used:
Settings in all cases: concentration: 1 μM,replicates: in singlicate; n = 1
ZAK = test system: ZAK
ZAP70 = test system: ZAP70
p38-alpha = test system: T1, p38-alpha
T1 construct: gene MAPK14

p38-beta = test system: T2, p38-beta
T2 construct: gene MAPK11

p38-delta = test system: p38-delta
p38-gamma = test system: T3, p38-gamma
T3 construct: gene MAPK12
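Further: KINOMEscan kinase panel screen.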

| SMILES | %Inh (ZAK) | %Inh (ZAP70) | %Inh (p38-alpha) | %Inh (p38-beta) | %Inh (p38-delta) | %Inh (p38-gamma) |
| --- | --- | --- | --- | --- | --- | --- |
| CC(C)c1nc(-c2cccc(NS(=O)(=O)c3ccccc3)c2)c(-c2ccnc(Nc3ccc4c(c3)CN(C)CC4)n2)s1 [GSK1649598] | 98.6% | 7% | 91.5% | 35% | 48% | 7% |
| COC(=O)Nc1nc2cc(Oc3ccc(NC(=O)Nc4cc(C(F)(F)F)ccc4Cl)cc3)ccc2[nH]1.Cl [GW697465] | 98.4% | 0% | 83% | 45% | 48% | 0% |
| N#Cc1cccc(C(=O)NC2CCN(c3ccnc(Nc4ccc(F)cc4)n3)C2)c1 (stereo not drawn) [GSK1379708] | 0% | 0% | 35% | 0% | 38% | 0% |
| Cn1ccc2ncnc(Oc3ccc(NC(=O)Nc4cc(C(C)(C)C)on4)c(Cl)c3)c21 | 87% | 0% | 97.2% | 78% | 36% | 56% |
| CN(c1ccccc1CNc1nc(Nc2ccc3c(c2)CC(=O)N3)ncc1C(F)(F)F)S(C)(=O)=O | 0% | 0% | 0% | 0% | 56% | 0% |
| Cc1cccc2c(-c3ccncc3)c(-c3ccc(F)cc3)nn12.Cl [GW461487] | 0% | 5% | 98.3% | 22% | 39% | 17% |
| COC(=O)c1cccc(NC(=O)NC2CCN(c3ccnc(NCc4ccc(F)cc4)n3)CC2)c1 [GSK1379860] | 0% | 0% | 0% | 0% | 34% | 0% |
| NC(=O)Nc1sc(-c2ccc(F)cc2)cc1C(N)=O [GW789449] | 21% | 5% | 6% | 0% | 0% | 16% |
| Cl.c1ccc(Oc2ccc(Nc3ccnc4cc(-c5ccc(CN6CCNCC6)o5)ccc34)cc2)nc1 [GW567142] | 60% | 0% | 12% | 0% | 39% | 5% |
| COc1cccc(C2=C(Nc3cccc(Cl)c3)C(=O)NC2=O)c1 [SB-341556] | 16% | 1% | 0% | 0% | 11% | 0% |
| CC(=O)Nc1ccc(-c2cc3ncnc(SCC(=O)O)c3s2)cc1 | 40% | 2% | 12% | 1% | 29% | 0% |
| COc1cccc(OC)c1C(=O)Nc1cccc(-c2nn3ccccc3c2-c2ccnc(Nc3cccc(F)c3)n2)c1 [GSK361065] | 66% | 0% | 21% | 90% | 11% | 24% |
| C[C@@H]1CCN(C(=O)N2CCCC2)C[C@@H]1N(C)c1ncnc2[nH]ccc12 | 12% | 0% | 5% | 2% | 25% | 10% |
| O=C(Nc1cccc(Oc2ccc3nccn3n2)c1)Nc1cccc(C(F)(F)F)c1 | 97.8% | 3% | 17% | 12% | 0% | 19% |
| CCn1c(-c2nonc2N)nc2cncc(Br)c21 [SB-738004] | 15% | 9% | 6% | 0% | 0% | 7% |
| NC(=O)c1ccc(-c2cc3ncnc(SCC(=O)O)c3s2)cc1 | 0% | 0% | 0% | 2% | 24% | 0% |
| COC(=O)c1cccc(NC(=O)NC2CCN(c3ccnc(Nc4cc(OC)c(OC)c(OC)c4)n3)C2)c1 (stereo not drawn) [GSK1379767] | 3% | 17% | 37% | 0% | 22% | 0% |
| COc1ccc(Nc2nccc(N3CCC(NC(=O)c4cccc(C#N)c4)C3)n2)cc1 (stereo not drawn) [GSK1379730] | 26% | 0% | 5% | 0% | 38% | 0% |
| C[C@@H](Oc1cc(-n2cnc3cc(-c4cnn(C)c4)ccc32)sc1C(N)=O)c1ccccc1Cl [GSK580432] | 6% | 0% | 0% | 0% | 0% | 0% |
| Nc1nccc(-c2ccc3c(N)n[nH]c3c2)n1 [GSK1034945] | 1% | 0% | 0% | 0% | 36% | 0% |
| COc1cc2c(Nc3ccc(NC(=O)c4ccccc4)cc3)ncnc2cc1OCCCN1CCOCC1 [GSK301329] | 8% | 0% | 0% | 0% | 11% | 0% |

| SMILES | %Inh (ZAK) | %Inh (ZAP70) | %Inh (p38-alpha) | %Inh (p38-beta) | %Inh (p38-delta) | %Inh (p38-gamma) |
| --- | --- | --- | --- | --- | --- | --- |
| CC(=O)c1c(-c2ccncc2)[nH]c(-c2ccncc2)c1C [GW493036] | 34% | 48% | 34% | 0% | 49% | 19% |
| O=C(NCC1CC1)c1ccc(-c2cc(C(=O)NC3CC3)ccc2F)cc1 [GW810445] | 0% | 0% | 55% | 0% | 0% | 29% |
| Cn1ccc2ncnc(Oc3ccc(NC(=O)Nc4cnn(C(C)(C)C)c4)c(Cl)c3)c21 | 0% | 6% | 91.6% | 28% | 3% | 24% |
| C[C@@H]1CNc2c(sc3ccc4nc(-c5ccc(O)cc5)ccc4c23)C(=O)N1 | 0% | 0% | 5% | 33% | 30% | 2% |
| CN(c1cccc(CNc2nc(Nc3ccc4c(c3)CC(=O)N4)ncc2C(F)(F)F)c1)S(C)(=O)=O | 0% | 0% | 0% | 0% | 11% | 9% |
| Cn1ccc2ncnc(Oc3ccc(NC(=O)Nc4cccc(C(F)(F)F)c4)c(F)c3)c21 | 18% | 1% | 12% | 20% | 0% | 62% |
| Cc1ccc(Nc2ccnc(Nc3ccc4c(c3)CS(=O)(=O)C4)n2)cc1O.Cl [GW579362] | 56% | 37% | 96.8% | 85% | 99.8% | 23% |
| O=C1NCCc2[nH]c(-c3ccncc3)cc21 | 20% | 0% | 2% | 27% | 62% | 26% |
| CC(C(=O)NC1CCN(c2ccnc(Nc3ccc(F)cc3)n2)C1)c1ccc(Cl)cc1 (stereo not drawn) [GSK1379713] | 5% | 0% | 8% | 0% | 5% | 0% |
| FC(F)(F)c1cc(Br)cc(Nc2nccc(-c3cnn4ncccc34)n2)c1 [GW810578] | 16% | 0% | 0% | 0% | 0% | 41% |
| O=c1[nH]cc(-c2ccc(O)cc2)c2sc(-c3ccncc3)cc12 [GSK1033723] | 1% | 0% | 0% | 0% | 0% | 26% |
| O=C(Nc1cccc(C(F)(F)F)c1)c1cccc(Oc2ccc3nccn3n2)c1 | 35% | 15% | 0% | 0% | 0% | 27% |
| Cn1ccc2ncnc(Oc3ccc(NC(=O)Nc4cncc(C(F)(F)F)c4)c(Cl)c3)c21 | 0% | 0% | 47% | 30% | 0% | 0% |
| O=C(Nc1ccccc1)c1cccc(Oc2ccc3nccn3n2)c1 | 0% | 0% | 0% | 0% | 0% | 3% |
| CN1CCN(CCCNc2nccc(-c3c(-c4ccc(F)cc4)nn4cc(C(N)=O)ccc34)n2)CC1 [GW622475] | 31% | 0% | 99.9% | 79% | 26% | 13% |
| CCCC(=O)Nc1n[nH]c2ncccc12 [SB-601436] | 20% | 0% | 0% | 0% | 0% | 13% |
| CS(=O)c1ccc(-c2coc3ccc(-c4n[nH]c(=O)o4)cc23)cc1 (stereo not drawn) | 0% | 1% | 10% | 9% | 0% | 0% |
| O=C(NOCC1CC1)c1cc(Br)c(F)c(F)c1Nc1ccc(I)cc1Cl | 0% | 0% | 0% | 1% | 35% | 0% |
| Cn1ccc2ncnc(Oc3ccc(NC(=O)Nc4cccc(C(F)(F)F)c4)c(Cl)c3)c21 | 14% | 0% | 0% | 44% | 35% | 10% |
| COc1cc2nccc(Nc3ccc(Oc4ccccc4)cc3)c2cc1OC.Cl [GI261656] | 55% | 0% | 0% | 0% | 20% | 0% |
